High-throughput results as filed in PubChem BioAssay.
Many of the other results were omitted from the sample, so hits are more common in it than they were.
Pf apPOL inh: Pf-apPOL DNA polymerase inhibition. Recombinant Pf-apPOL, molecular beacon fluorescence, 1.5 h. 210,000 compounds, 0.25% hits. inhibition, % at 10 µM
mHTT-CaM PPI inh: inhibitors of human mutant huntingtin-calmodulin interaction; 190,000 compounds, 3.6% hits; inhibition, % at 15 µM; AlphaScreen His-mHTT/GST-CaM binding, luminescence;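 further: 0% = both proteins with DMSO and 100% = one protein alone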
Target sequence (P42858 whole entry, looked up, stated change not applied): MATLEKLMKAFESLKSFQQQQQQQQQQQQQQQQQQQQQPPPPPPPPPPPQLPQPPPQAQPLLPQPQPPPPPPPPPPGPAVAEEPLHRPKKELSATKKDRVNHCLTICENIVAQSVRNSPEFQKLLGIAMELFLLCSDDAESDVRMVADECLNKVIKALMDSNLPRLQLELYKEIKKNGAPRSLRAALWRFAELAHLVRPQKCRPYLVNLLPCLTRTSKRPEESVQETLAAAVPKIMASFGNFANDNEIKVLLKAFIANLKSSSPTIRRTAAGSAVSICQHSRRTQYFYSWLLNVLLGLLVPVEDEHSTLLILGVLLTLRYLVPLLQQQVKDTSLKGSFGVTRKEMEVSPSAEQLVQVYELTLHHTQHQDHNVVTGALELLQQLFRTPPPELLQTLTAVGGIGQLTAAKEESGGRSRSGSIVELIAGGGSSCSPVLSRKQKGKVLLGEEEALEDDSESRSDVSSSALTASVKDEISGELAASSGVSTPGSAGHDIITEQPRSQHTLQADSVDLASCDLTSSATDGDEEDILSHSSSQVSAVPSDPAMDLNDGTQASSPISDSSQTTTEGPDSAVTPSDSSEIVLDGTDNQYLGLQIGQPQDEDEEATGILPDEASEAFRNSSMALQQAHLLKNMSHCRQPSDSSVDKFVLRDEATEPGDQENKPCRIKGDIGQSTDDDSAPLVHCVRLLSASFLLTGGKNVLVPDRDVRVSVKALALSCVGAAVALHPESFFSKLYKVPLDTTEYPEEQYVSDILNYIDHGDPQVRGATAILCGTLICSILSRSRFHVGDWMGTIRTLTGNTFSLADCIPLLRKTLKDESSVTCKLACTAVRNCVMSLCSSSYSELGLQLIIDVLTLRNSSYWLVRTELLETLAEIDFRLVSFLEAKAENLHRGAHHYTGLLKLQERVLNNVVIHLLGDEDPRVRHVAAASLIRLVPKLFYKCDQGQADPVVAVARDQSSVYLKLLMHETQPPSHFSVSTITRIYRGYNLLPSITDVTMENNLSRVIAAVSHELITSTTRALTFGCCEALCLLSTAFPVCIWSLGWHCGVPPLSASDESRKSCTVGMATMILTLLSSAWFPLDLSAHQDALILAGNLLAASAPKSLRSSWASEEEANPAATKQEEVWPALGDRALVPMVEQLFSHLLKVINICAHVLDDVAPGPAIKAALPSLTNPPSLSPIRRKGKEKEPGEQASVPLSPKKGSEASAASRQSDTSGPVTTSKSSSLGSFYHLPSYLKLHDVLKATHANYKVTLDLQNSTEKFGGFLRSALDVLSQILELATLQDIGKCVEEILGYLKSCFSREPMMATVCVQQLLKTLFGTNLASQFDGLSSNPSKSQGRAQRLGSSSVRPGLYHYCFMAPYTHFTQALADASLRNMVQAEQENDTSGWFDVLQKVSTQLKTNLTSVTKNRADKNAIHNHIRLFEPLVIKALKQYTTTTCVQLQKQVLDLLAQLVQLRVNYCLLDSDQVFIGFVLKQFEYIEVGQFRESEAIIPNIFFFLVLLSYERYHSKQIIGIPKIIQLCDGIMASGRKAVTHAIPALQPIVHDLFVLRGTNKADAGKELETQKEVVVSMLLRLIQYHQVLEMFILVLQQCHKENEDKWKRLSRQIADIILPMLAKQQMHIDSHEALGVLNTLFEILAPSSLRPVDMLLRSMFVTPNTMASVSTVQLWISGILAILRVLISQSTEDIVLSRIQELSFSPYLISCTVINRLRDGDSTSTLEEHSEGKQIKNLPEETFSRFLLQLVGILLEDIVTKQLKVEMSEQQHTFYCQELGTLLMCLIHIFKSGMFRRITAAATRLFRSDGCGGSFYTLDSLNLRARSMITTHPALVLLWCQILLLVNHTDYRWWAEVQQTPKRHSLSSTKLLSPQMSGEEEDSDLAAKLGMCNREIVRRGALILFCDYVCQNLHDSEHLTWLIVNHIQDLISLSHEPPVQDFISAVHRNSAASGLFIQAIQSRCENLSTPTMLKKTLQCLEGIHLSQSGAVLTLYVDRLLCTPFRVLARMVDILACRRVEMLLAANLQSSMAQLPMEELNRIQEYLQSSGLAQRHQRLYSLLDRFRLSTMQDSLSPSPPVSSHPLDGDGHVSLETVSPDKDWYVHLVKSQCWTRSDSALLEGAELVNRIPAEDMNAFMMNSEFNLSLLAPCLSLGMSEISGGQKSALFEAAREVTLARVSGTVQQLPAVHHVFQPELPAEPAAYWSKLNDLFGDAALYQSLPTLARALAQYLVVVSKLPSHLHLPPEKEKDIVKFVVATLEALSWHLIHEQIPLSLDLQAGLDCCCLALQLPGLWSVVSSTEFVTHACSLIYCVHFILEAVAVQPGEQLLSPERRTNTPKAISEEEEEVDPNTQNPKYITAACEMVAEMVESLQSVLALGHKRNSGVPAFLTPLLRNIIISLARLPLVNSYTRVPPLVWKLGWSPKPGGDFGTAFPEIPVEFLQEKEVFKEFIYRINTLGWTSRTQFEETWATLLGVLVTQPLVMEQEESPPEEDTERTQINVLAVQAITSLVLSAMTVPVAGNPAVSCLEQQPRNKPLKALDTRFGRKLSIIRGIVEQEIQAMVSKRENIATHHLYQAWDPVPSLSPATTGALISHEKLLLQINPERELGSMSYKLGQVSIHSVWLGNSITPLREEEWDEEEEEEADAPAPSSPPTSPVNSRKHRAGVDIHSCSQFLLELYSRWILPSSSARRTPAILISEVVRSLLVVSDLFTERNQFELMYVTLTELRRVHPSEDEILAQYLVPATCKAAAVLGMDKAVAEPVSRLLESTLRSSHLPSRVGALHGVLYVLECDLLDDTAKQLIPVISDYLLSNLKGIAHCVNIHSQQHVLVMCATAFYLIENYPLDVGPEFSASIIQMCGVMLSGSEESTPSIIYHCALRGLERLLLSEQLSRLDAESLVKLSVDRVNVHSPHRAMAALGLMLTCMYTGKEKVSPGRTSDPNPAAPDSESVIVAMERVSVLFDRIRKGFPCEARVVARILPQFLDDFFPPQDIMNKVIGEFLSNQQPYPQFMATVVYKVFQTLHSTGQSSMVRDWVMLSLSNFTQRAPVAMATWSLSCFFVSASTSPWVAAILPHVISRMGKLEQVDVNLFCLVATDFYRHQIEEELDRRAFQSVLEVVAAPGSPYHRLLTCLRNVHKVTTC
Active calls of the source: *; . = no result given. No stated cut-off is given here; in the data, active means inhibition above about 50%; inactive means the rest.

SMILES	Pf apPOL inh	mHTT-CaM PPI inh
C(=C\c1ccccc1)/Sc1ccc2ccccc2n1	31	-116
Cc1cc(OCC(N)=O)ccc1Cl	-3	-1
O=C(NCc1ccccc1)c1cncc(-c2ccccc2F)c1	33	1
CCOc1ccc(C(=O)Nc2cccc(C)n2)cc1OCC	-4	1
COc1ccc(C2=NC3(CCNCC3)NC(c3cc(Br)ccc3O)C2)cc1 (centres undefined)	-2	71*
CC(C)(C)CC(C)(C)NC(=O)c1cc2n(n1)C(C(F)(F)F)CC(c1ccc3c(c1)OCO3)N2 (centres undefined)	-4	8
CCc1ccc(C2N(c3cc(Cl)ccc3OC)C(=O)C3CCCN32)cc1 (centres undefined)	-3	33
Cc1ccccc1N1CCN(C(C)C(=O)NCc2cccnc2)CC1 (centres undefined)	-7	6
Cc1ccc(C)c(N=C2C(=O)Nc3ccc(Br)cc32)c1	-6	11
CC(C)c1ccc(C=C2Oc3cc(O)ccc3C2=O)cc1	-6	-10
COc1ccc(-c2ccc(CN3C(CC(C)C)C(=O)N(Cc4cn(CCC5OCCO5)nn4)CCS3(=O)=O)cc2)cc1OC (centres undefined)	-8	21
COc1cc(CN2CCN(c3cc(C)ccc3C)CC2)cc(OC)c1OC	-2	10
Cc1ccc([C@H]2C[C@H](O)[C@@H](n3cc(-c4ccc(F)cc4)nn3)CN2Cc2cccs2)cc1	-3	8
Cc1cccc(N2CCN(C(=O)C3CCN(Cc4ccc5c(c4)OCO5)CC3)CC2)c1C	2	9
CC1(C)c2ccccc2N2CCC(=O)NC21C=Cc1cccs1 (centres undefined)	-9	.
Cc1ccc(C(C(=O)Nc2ccc3c(c2)OCO3)N(C)C(=O)Cc2c[nH]c3ccccc23)cc1 (centres undefined)	-4	93*
Cc1ccc(C)c(Cc2c(C)nc3c(C(=O)NCCc4ccccc4)cnn3c2C)c1	-3	66*
Cc1cccc(CN2CCCn3nc(C(=O)NCc4ccc5c(c4)OCO5)cc3C2=O)c1	-1	12
Cc1cc2[nH]c(C(=O)Nc3cccc(C)c3C)c(CN3CCOCC3)c2s1	-9	53*
CC1=C(C(=O)Nc2ccccc2)C(c2ccccc2)n2c(s/c(=C\c3ccco3)c2=O)=N1 (centres undefined)	0	9
O=C(c1ccc(C#CC2(O)CCCCC2)cc1)N1CCN(c2ccc(F)cc2)CC1	-14	52*
Cc1cccc(CN2CCCC(C(=O)N3CCCCCC3)C2)c1 (centres undefined)	-2	1
COc1ccccc1-c1nnc(NC(=O)COc2ccccc2)o1	0	77*
COc1ccc(CCNC(=O)Nc2cc(F)c(F)cc2Cl)cc1OC	-4	0
COc1ccc(NC(=O)C[C@H]2C(=O)N(c3ccccc3)C[C@@H]2Cc2ccccc2)cc1	-7	18
SMILES	Pf apPOL inh	mHTT-CaM PPI inh
CCc1[nH]nc(-c2ccccc2)c1NC(=O)CC1CCCC1	72*	98*
O=C(CN1CCCC1)N1N=C(c2cccc(F)c2)CC1c1ccc2c(c1)OCO2 (centres undefined)	-4	98*
O=C(CN(c1cc(C(F)(F)F)ccc1Cl)S(=O)(=O)c1ccccc1)Nc1ccccc1	-5	99*
CC1=NC(c2ccccc2)(c2ccccc2)c2ccccc2N1	3	27
CCC1(C)CC(CCNCc2ccc(N(C)C)cc2)(c2ccc(OC)cc2)CCO1 (centres undefined)	0	86*
CCC(C)(Nc1ccc(N(C)C)cc1)c1nnnn1-c1c(C)cccc1C (centres undefined)	2	55*
Cc1ccc(Cl)cc1-c1ccc(/C=C/[N+](=O)[O-])o1	0	77*
CC1=NN(c2ccccc2)C(=O)/C1=C/c1ccc(N2CCOCC2)cc1	7	78*
O=C(NCC1CC1)C1C2C3C4CC5C3C5C4C12 (centres undefined)	-6	-2
Cc1c(Cl)cccc1S(=O)(=O)N1CCC2(CC1)OCCS2	-5	-13
O=C(NCc1ccccc1Cl)C1CCN(C(=O)Nc2cccs2)CC1	-6	58*
Cc1nn(-c2ccccn2)c2c1C(=O)/C(=C/Nc1ccc([N+](=O)[O-])cc1)CC2	-6	-9
Cc1cc(C)c(S(=O)(=O)N=C2C=CC(=O)c3ccccc32)c(C)c1	0	66*
O=c1oc(=O)n(Cc2ccc(Cl)c(Cl)c2)c2ccccc12	-3	99*
Cc1cc(C)cc(NC(=O)c2csc(-c3ccc(C)n3C)n2)c1	-9	3
Cc1nnc(NN=C(C(=O)O)C(=O)O)[nH]c1=O	.	14
COc1ccc(Br)cc1C1Nc2ccc(F)cc2C2C=CCC21 (centres undefined)	-2	73*
CCCN=Cc1c(CCC)[nH]n(-c2nc3ccccc3s2)c1=O	-7	3
COc1ccc(C(=O)N2CCc3nc4cc(-c5ccccc5)[nH]n4c(=O)c3C2)c(OC)n1	-1	-3
